# PubChem BioAssay AID651658 (Broad Institute, 2012)
# The campaign covered roughly 340,000 compounds. About 5,100 (1.5%) were called active. This excerpt belongs to a sample that is enriched for actives. Unmarked numbers belong to inactive results.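 How the source made its calls: active means mean Tm shift, scaled 0 neutral to 100 positive control, at about 1.3% or above, every replicate too (limit read from the data); inconclusive means no clear call, values can overlap the other calls; inactive means the rest.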
# Target: Fibroblast growth factor 22 (Homo sapiens) (UniProt Q9HCT0)
# Assay: FGF22 ligand-induced thermal stabilization – biophysical, thermal shift, single point, FGF22 synaptogenesis inhibitor project, primary screen (AID 651658)
# Conditions: recombinant FGF22 thermal shift, SYPRO orange fluorescence, at 9.99 µM, hits give high values
# Sequence of Fibroblast growth factor 22 (Homo sapiens) (Q9HCT0 whole entry, looked up): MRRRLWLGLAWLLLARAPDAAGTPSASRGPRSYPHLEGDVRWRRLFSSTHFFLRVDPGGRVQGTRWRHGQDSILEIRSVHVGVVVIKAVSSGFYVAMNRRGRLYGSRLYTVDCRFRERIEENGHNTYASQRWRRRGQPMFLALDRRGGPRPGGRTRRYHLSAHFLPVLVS
row,SMILES,"activity (Tm shift, normalised)"
1,COC(=O)[C@@H]1[C@@H](CO)[C@@H]2Cn3c(ccc(C4=CCCCC4)c3=O)[C@H]1N2CC1CC1,0.126%
2,CC(CC(C#N)(c1ccccc1)c1ccccc1)N1CCCCC1 (stereo not given),43.4% (active)
3,COC(=O)[C@H]1[C@H](CO)[C@H]2Cn3c(ccc(-c4cccc(F)c4)c3=O)[C@@H]1N2Cc1ccccc1,-0.258%
4,Cc1cccc(-n2c(C)nc3cc(C(=O)N4CCC5(CC4)OCCO5)ccc32)c1,0.173%
5,O=C(O)[C@H]1[C@H](CO)[C@H]2Cn3c(ccc(-c4ccccc4)c3=O)[C@@H]1N2S(=O)(=O)c1ccccc1F,0.019%
6,c1ccc(C(CN2CCCCC2)c2ccccc2)cc1,-0.37%
7,CC=C(C)C(=O)OC1CCN2CC=C(COC(=O)C(O)(C(C)OC)C(C)(C)O)C12 (stereo not given),43.1% (active)
8,O=C(c1ccccc1[N+](=O)[O-])N1CCC2(CC1)OCCO2,-0.032%
9,COC(=O)[C@@H]1[C@@H](CO)[C@@H]2Cn3c(ccc(-c4ccc(F)cc4)c3=O)[C@H]1N2C(C)=O,-0.001%
10,C[C@]12CCC3C(CC[C@H]4[C@H](O)[C@H](O)CC[C@]34C)C1CCC2=O (stereo not given in full),42.7%
11,C[C@]12CCCCC1=CC(=O)C1C2CC[C@@]2(C)C1C[C@@H](F)[C@@H]2O (stereo not given in full),43.1% (active)
12,Cc1ccc(-c2cc(C(=O)N3CCC4(CC3)OCCO4)no2)cc1,43.1% (active)
13,COc1cccc(-c2ccc3n(c2=O)C[C@@H]2[C@@H](CO)[C@H](C(=O)O)[C@H]3N2C(=O)c2cnccn2)c1,-0.051%
14,C/C=C/c1ccc(C2[C@@H]3CN(Cc4cncnc4)C[C@H]2N3)cc1 (stereo not given in full),"-0.323% [percent of sucrose octasulfate shift, DMSO zero]"
15,COC(=O)[C@H]1[C@H](CO)[C@H]2Cn3c(ccc(-c4ccccc4F)c3=O)[C@@H]1N2C(=O)C1CCC1,0.081%
16,CCN(CC)C(=O)[C@@H]1C=C2c3cccc4[nH]c(Br)c(c34)C[C@H]2N(C)C1,0.114%
17,COc1cccc(-c2ccc3n(c2=O)C[C@H]2[C@H](CO)[C@@H](C(=O)O)[C@@H]3N2C(=O)c2cnccn2)c1,-0.009%
18,C/C=C/c1ccc(C2[C@@H]3CN(S(C)(=O)=O)C[C@H]2N3)cc1 (stereo not given in full),"0.016% [percent of sucrose octasulfate shift, DMSO zero]"
19,O=C(Cc1ccccc1)N1CCCCN2[C@H](CO)[C@H](c3ccc(C#Cc4ccccc4)cc3)[C@H]2C1,-0.682%
20,O=C(c1ccccc1)C(O)(CN1CCCCC1)c1ccccc1 (stereo not given),-0.158%
